In PubChem BioAssay (Tox21):
Calls of active or inactive are those of the source. Calls follow the shape of the dose curve; as a rule, active = well fitted curve in the direction sought with a large enough effect in the repeat runs; inconclusive = weak or mixed curves; inactive = flat fitted curve, though single readings scatter.

Assay: qHTS assay to test for compound auto fluorescence at 535 nm (green) in HEK293 cell free culture (AID 720682)
Details: cell-free medium, green autofluorescence 485/535 nm; series mostly up to 91.3 µM
How it was run: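 Compounds were pin-transferred into cell-free DMEM with 10% FBS, and green fluorescence was read at excitation 485 nm and emission 535 nm. Intensities were expressed as fluorescein-equivalent values.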

Row | SMILES | outcome
1 | CC(C)(C)NC[C@H](O)COc1nsnc1N1CCOCC1 | inactive
2 | Cc1ccc([N+](=O)[O-])cc1N | inactive
3 | CC(C)=CCC/C(C)=C/C=O | inactive
4 | O=C(NCC1CCCCN1)c1cc(OCC(F)(F)F)ccc1OCC(F)(F)F (stereo not drawn) | inactive
5 | CC1(C)[C@@H](O[C@H]2O[C@H](C(=O)O)[C@@H](O)[C@H](O)[C@H]2O[C@@H]2O[C@H](C(=O)O)[C@@H](O)[C@H](O)[C@H]2O)CC[C@]2(C)[C@H]3C(=O)C=C4[C@@H]5C[C@@](C)(C(=O)O)CC[C@]5(C)CC[C@@]4(C)[C@]3(C)CC[C@@H]12 | inactive
6 | C1CCCNCC1 | inactive
7 | COc1c2ccoc2cc2oc(=O)ccc12 | inactive
8 | CC(=O)Nc1ccc(CC(=O)O)cc1 | inactive
9 | CCCCCCC(=O)O | inactive
10 | CC(=O)OC(C)(C)C1CC=C(C)CC1 (stereo not drawn) | inactive
11 | Cc1ccccc1C=O | inactive
12 | NC(=O)NC(N)=O | inactive
13 | Cc1cc(CC(=O)O)n(C)c1C(=O)c1ccc(Cl)cc1 | inactive
14 | C[Si](C)(C)N[Si](C)(C)C | inactive
15 | COc1ccc2cc3[n+](cc2c1OC)CCc1cc2c(cc1-3)OCO2 | inactive
16 | Nc1nc(N)c2nc(-c3ccccc3)c(N)nc2n1 | inactive
17 | Clc1cccc(Cl)c1NC1=NCCN1 | inactive
18 | O=C(O)C1=NN(c2ccc(S(=O)(=O)O)cc2)C(=O)C1 | inactive
19 | N[C@@H](Cc1cc(I)c(Oc2ccc(O)c(I)c2)c(I)c1)C(=O)O | inactive

Row | SMILES | outcome
20 | C=C(CC(=O)O)C(=O)O | inactive
21 | Cc1ccccc1Cl | inactive
22 | CCCCCCCCCCCCCC(=O)O | inactive
23 | O=C1CCCCCCCCCCC1 | inactive
24 | COCN(COC)c1nc(N(COC)COC)nc(N(COC)COC)n1 | inactive
25 | Cc1nnc(NS(=O)(=O)c2ccc(N)cc2)s1 | inactive
26 | C[n+]1ccn(CCO)c1 | inactive
27 | NC(N)=S | inactive
28 | CCCCCCCCC(=O)O | inactive
29 | OC1CCCCC1 | inactive
30 | Cc1ccc(C(C)C)cc1 | inactive
31 | CCn1cc(C(=O)O)c(=O)c2cc3c(cc21)OCO3 | inactive
32 | CC(=O)CC(=O)N(C)C | inactive
33 | CCCCC(CC)COC(=O)c1ccc(C(=O)OCC(CC)CCCC)cc1 (stereo not drawn) | inactive
34 | Cc1cc(C)c(O)c(C)c1 | inactive
35 | CC(C)c1ccc(C(C)C)cc1 | inactive
36 | Oc1ccc(Cc2ccccc2O)cc1 | inactive
37 | OCC(O)CS (stereo not drawn) | inactive
38 | Cc1ccncc1 | inactive
